The record followed here is PubChem BioAssay.

Entries with a potency or affinity are not part of this list. Activity calls are given as the source filed them.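 How the source made its calls: active means a fitted half-maximal concentration no higher than twice the top valid tested dose, with signal falling as cells die; inconclusive means flat curve between -70% and -30%, or poor fit; inactive means the rest, including signal rising instead of falling.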

The experiment can be described thus: viability loss in HeLa cells – cell-based, ATP luminescence, cherry-pick samples, cytotoxicity control, dose response (AID 687004).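 Further: 0% = neutral control median and -100% = staurosporine 10 µM control median.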 The settings on record: ATP luminescence (CellTiter-Glo), 48 h; series mostly up to 26 µM; activity change, negative = cytotoxicity: at the top concentration. For orientation: ATP-based viability assays read luminescence as a measure of living cells.
Turning to `COc1ccccc1-c1ccc2c(c1)O[C@@H](CN(C)C(=O)c1cccnc1)[C@H](C)CN([C@@H](C)CO)S2(=O)=O`, the “activity change, negative = cytotoxicity” value was 7.37% (inactive).

Take `C[C@@H]1CN([C@H](C)CO)C(=O)c2cc(-c3ccc(C#N)cc3)cnc2O[C@@H]1CN(C)C(=O)Nc1ccc(F)cc1`: the “activity change, negative = cytotoxicity” value was 13.7% (inactive).

Take `CCCN(C)C[C@@H]1OCCCC[C@H](C)Oc2ccc(NS(=O)(=O)c3ccc(C)cc3)cc2C(=O)N([C@H](C)CO)C[C@@H]1C`: the “activity change, negative = cytotoxicity” value is 22.8% (inactive).

Take `CCCNC(=O)N(C)C[C@H]1Oc2ncc(C#CC3CCCCC3)cc2C(=O)N([C@@H](C)CO)C[C@@H]1C`: the “activity change, negative = cytotoxicity” value is 6.53% (inactive).

As for `O=C(C[C@@H]1CC[C@@H]2[C@H](COC[C@H](O)CN2S(=O)(=O)c2ccc(Oc3ccccc3)cc2)O1)NC1CCC1`, the “activity change, negative = cytotoxicity” value is 1.07% (inactive).

Regarding `CO[C@@H]1CN(C)C(=O)c2cc(NS(=O)(=O)c3ccc(C)cc3)ccc2OC[C@@H](C)N(C)C[C@@H]1C`, the “activity change, negative = cytotoxicity” value is 7.14% (inactive).

`CCNC(=O)COc1cccc(C(=O)NCc2ccccc2)c1`: the “activity change, negative = cytotoxicity” value was 6.99% (inactive).
